Measurements: PubChem BioAssay
The source made the active and inactive calls. Unless noted, the rule behind the calls is not given here.

Legend:
[1] = resazurin metabolic signal in HepG2 cells – cell-based, resazurin fluorescence, 24 h, PK04 Diversity Set, profiling panel (AID 1172); details: HepG2 viability, higher = more signal
[2] = budding yeast growth changes without added modifier – OD600, strain BY4716, 24 h, basal condition, primary screen (AID 1173); details: S. cerevisiae BY4716 growth, OD600, 24 h; higher = more signal, called active from +8 up or from −8 down
[3] = viability profiling in MM1S myeloma cells – cell-based, resazurin fluorescence, basal, 24 h, PK04 Diversity Set, profiling panel (AID 1174); details: higher = more signal, called active from +8 up or from −8 down;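 note: MM1S multiple myeloma cell line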
[4] = molecular target: Dihydroorotate dehydrogenase (quinone), mitochondrial (Plasmodium falciparum (isolate 3D7)) (UniProt Q08210); assay: inhibition of P. falciparum DHODH – biochemical, C-terminal His tag, absorbance 600 nm, primary screen (AID 1175); details: PfDHODH enzyme, DCIP absorbance 600 nm; higher = more signal, called active from +8 up or from −8 down;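 note: recombinant parasite enzyme with a five histidine tag at its C terminus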
[5] = inhibition of PAO1 biofilm formation – strain PAO1, LB-PBS medium, absorbance 600 nm, primary screen (AID 1176); details: P. aeruginosa PAO1 growth/biofilm, A600, 12 h; higher = more signal
[6] = growth modulation of vineyard yeast isolate – strain RM11-1a, OD600, basal, 24 h, primary screen (AID 1177);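 note: cultures grown under basal conditions with no added stressor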; details: S. cerevisiae RM11-1a growth, OD600, 24 h; higher = more signal, called active from +8 up or from −8 down
[7] = growth of efflux-deficient E. coli DRC39 – strain DRC39, OD650, 24 h, E. coli filamentation inducers, primary screen (AID 1178);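 note: growth measured as culture turbidity by optical density at 650 nm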; details: E. coli DRC39 acrAB, higher = more signal, called active from +8 up or from −8 down
[8] = growth of efflux-deficient E. coli DRC39 – strain DRC39, OD650, 48 h, E. coli filamentation inducers, primary screen (AID 1179);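 note: screen aims at cell division blockers that make cells filament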; details: E. coli DRC39 delta-acrAB growth, higher = more signal, called active from +8 up or from −8 down
[9] = viability profiling in RPMI8226 myeloma cells – cell-based, resazurin fluorescence, basal, 24 h, PK04 Diversity Set, profiling panel (AID 1180); details: higher = more signal;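 note: RPMI8826 multiple myeloma cell line at 5000 cells per well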
[10] = molecular target: E3 ubiquitin-protein ligase XIAP (Homo sapiens) (UniProt P98170); assay: small molecules binding XIAP protein – biophysical, small-molecule microarray, fluorescence 635 nm, primary screen (AID 1181); details: higher = more signal;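 note: score merges 667 nm emission and signal to noise over triplicate slides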
[11] = tested on: XIP peptide (Xip251-270) binding; assay: XIP fragment 251-270 binding compounds – biochemical, small-molecule microarray, fluorescence 635/667 nm, 0.1 µg/mL protein, primary screen (AID 1182); details: fluorescent protein binding, 635 nm, higher = more signal, called active from +8 up or from −8 down
[12] = tested on: XIP peptide (Xip251-270); assay: compounds binding XIP fragment 251-270 – biochemical, small-molecule microarray, fluorescence 635/667 nm, 0.5 µg/mL protein, primary screen (AID 1183); details: fluorescence 635 nm, higher = more signal
[13] = blood-stage malaria parasite viability loss – strain 3D7, DAPI fluorescence, 100 nL, primary screen (AID 1184);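 note: parasites grown inside human red blood cells in medium with human serum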; details: P. falciparum 3D7 growth, 3 d, higher = more signal
[14] = molecular target: Homeobox protein Hox-A13 (Mus musculus) (UniProt Q62424); assay: disruptors of Hoxa13 oligonucleotide interaction – biochemical, fluorescence polarization, labeled oligonucleotide, primary screen (AID 1185); details: Hoxa13:DNA binding, 15 min, higher = more signal, called active from +8 up or from −8 down
[15] = blockers of DNA damage checkpoint Chk1 activation – imaging, HeLa, hydroxyurea, phospho-Chk1 antibody, percent positive cells, primary screen (AID 1186); details: hydroxyurea-induced phospho-Chk1 immunofluorescence imaging, higher = more signal
[16] = blockers of DNA damage checkpoint Chk1 activation – imaging, HeLa, hydroxyurea, phospho-Chk1 nuclear intensity, primary screen (AID 1187); details: hydroxyurea-induced phospho-Chk1 immunofluorescence imaging, higher = more signal

Sequence of E3 ubiquitin-protein ligase XIAP (Homo sapiens) (P98170 whole entry, looked up, the tested form may be a part): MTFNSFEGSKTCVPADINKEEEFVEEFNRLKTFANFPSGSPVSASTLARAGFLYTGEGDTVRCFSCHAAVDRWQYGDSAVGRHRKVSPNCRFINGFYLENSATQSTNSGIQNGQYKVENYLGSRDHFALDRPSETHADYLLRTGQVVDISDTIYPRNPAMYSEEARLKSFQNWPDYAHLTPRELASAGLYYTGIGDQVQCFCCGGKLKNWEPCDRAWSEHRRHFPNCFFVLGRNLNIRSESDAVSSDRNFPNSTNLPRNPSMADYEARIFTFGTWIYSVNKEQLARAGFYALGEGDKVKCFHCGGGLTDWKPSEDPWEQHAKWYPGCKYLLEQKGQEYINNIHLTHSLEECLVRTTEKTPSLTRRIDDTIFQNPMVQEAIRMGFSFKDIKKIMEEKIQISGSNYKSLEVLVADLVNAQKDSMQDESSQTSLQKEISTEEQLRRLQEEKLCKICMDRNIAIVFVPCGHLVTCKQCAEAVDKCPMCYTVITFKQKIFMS
Sequence of Homeobox protein Hox-A13 (Mus musculus) (Q62424 whole entry, looked up): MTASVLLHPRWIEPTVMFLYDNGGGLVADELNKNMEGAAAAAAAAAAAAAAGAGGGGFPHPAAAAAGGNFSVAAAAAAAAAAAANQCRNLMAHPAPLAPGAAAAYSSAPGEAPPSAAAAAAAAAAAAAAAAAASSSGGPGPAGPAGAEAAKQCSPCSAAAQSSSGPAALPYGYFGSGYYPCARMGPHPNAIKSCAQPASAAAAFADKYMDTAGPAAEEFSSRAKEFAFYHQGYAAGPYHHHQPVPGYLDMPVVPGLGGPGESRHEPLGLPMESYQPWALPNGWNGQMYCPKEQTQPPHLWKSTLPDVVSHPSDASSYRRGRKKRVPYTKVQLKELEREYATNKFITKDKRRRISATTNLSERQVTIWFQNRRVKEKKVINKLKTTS
Sequence of Dihydroorotate dehydrogenase (quinone), mitochondrial (Plasmodium falciparum (isolate 3D7)) (Q08210 whole entry, looked up): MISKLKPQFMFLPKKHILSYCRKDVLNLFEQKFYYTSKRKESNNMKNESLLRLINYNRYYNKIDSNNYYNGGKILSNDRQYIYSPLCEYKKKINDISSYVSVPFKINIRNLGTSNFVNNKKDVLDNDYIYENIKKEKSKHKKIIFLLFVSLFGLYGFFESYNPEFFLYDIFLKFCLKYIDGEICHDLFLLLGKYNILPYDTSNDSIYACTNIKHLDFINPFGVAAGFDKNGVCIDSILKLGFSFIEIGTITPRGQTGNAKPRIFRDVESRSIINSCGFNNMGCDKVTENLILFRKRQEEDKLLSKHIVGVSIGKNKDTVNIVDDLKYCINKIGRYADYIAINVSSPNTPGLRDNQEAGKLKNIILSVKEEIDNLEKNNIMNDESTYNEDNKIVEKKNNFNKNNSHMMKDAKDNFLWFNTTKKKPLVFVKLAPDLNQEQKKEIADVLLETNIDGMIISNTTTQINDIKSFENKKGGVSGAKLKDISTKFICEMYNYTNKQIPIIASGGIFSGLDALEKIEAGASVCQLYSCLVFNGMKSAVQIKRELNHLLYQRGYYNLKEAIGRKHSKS

| Structure (SMILES) | z-score [1] | z-score [2] | z-score [3] | composite z-score [4] | z-score [5] | z-score [6] | z-score [7] | z-score [8] | z-score [9] | composite z-score [10] | composite z-score [11] | composite z-score [12] | z-score [13] | z-score [14] | z-score [15] | z-score [16] |
| --- | --- | --- | --- | --- | --- | --- | --- | --- | --- | --- | --- | --- | --- | --- | --- | --- |
| O=C1OCC=C[C@H]2OC34C=CCN(Cc5ccccc5)C(=O)[C@H]3N(CCCO)C(=O)[C@@H]4[C@@H]12 (some centres undefined) | 0.0395 | -0.616 (inactive) | -0.0608 (inactive) | -1.55 (inactive) | -0.0963 (inactive) | 0.242 (inactive) | -0.658 (inactive) | 0.122 (inactive) | -0.0906 | 0.643 | 1.09 (inactive) | 0.212 | -1.89 | -4.31 (inactive) | -1.44 (inactive) | -0.938 (inactive) |
| CCOC(=O)C1=CC[C@@H](c2ccccc2)N(S(=O)(=O)c2ccc(C)cc2)[C@H]1c1ccc(C#N)cc1 | 0.162 | 1.5 (inactive) | -0.116 (inactive) | -0.0753 (inactive) | 0.381 (inactive) | -0.299 (inactive) | -0.604 (inactive) | -0.288 (inactive) | -1.4 | 0.0123 | 0.432 (inactive) | 0.728 | -1.95 | 0.426 (inactive) | 0.972 (inactive) | 0.136 (inactive) |
| COCCOC(=O)N1C(=O)[C@@]2(c3cc(C#Cc4ccc(OC)cc4)ccc31)[C@H](c1ccc(OCCO)cc1)N1[C@H](c3ccccc3)[C@H](c3ccccc3)OC(=O)[C@H]1[C@@H]2C(=O)N1CCc2cc(OC)c(OC)cc2C1 | 1.04 | 2.62 (inactive) | 1.02 (inactive) | -0.0321 (inactive) | 3.34 (inactive) | 3.55 (inactive) | -0.148 (inactive) | 0.0574 (inactive) | 0.928 | -0.0476 | 0.179 (inactive) | 0.592 | -1.85 | 3.38 (inactive) | -0.329 (inactive) | -0.456 (inactive) |
| CCOC(=O)C[C@H]1[C@H](OC(=O)c2ccccc2-c2ccccc2)[C@@H](NC(=O)c2ccc(-c3ccccc3)cc2)c2cc(OCCCO)ccc2N1C(=O)c1ccccc1 | -0.607 | 0.579 (inactive) | 0.633 (inactive) | 1.03 (inactive) | -0.341 (inactive) | 1.61 (inactive) | 1.39 (inactive) | 0.53 (inactive) | 0.608 | -0.121 | 0.788 (inactive) | 0.79 | -1.43 | -1.95 (inactive) | -0.189 (inactive) | 0.151 (inactive) |
| C=CC[C@]1(C(=O)O)N=C(c2ccc(OCCCO)cc2)O[C@H]1c1ccccc1CN=[N+]=[N-] | 0.13 | -0.518 (inactive) | -2.6 (inactive) | 0.381 (inactive) | -0.555 (inactive) | 0.363 (inactive) | 0.104 (inactive) | 0.619 (inactive) | -0.728 | 0.117 | 1 (inactive) | -0.76 | 0.797 | -5.35 (inactive) | 0.341 (inactive) | -0.0268 (inactive) |
| CN1C(=O)C2C=CC(C(O)c3ccccc3)N(NC(=O)OC(C)(C)C)C2C1=O (centres undefined) | -1.24 | 1.34 (inactive) | -0.749 (inactive) | 0.802 (inactive) | 0.31 (inactive) | 1.18 (inactive) | -0.68 (inactive) | -0.454 (inactive) | -0.0265 | 0.0338 | 0.4 (inactive) | 0.886 | -0.305 | -0.867 (inactive) | 0.253 (inactive) | -0.0164 (inactive) |
| O=C1NC(=O)C2C1C=CC(C(O)c1cccs1)N2Nc1ccccn1 (centres undefined) | -0.687 | 0.0408 (inactive) | -1.71 (inactive) | 0.566 (inactive) | 0.916 (inactive) | 0.623 (inactive) | -0.0795 (inactive) | 0.0691 (inactive) | 0.398 | 0.174 | 1.43 (inactive) | 0.438 | 0.197 | -5.03 (inactive) | -0.0367 (inactive) | -0.263 (inactive) |
| CCCNC(=O)[C@@]1(C)c2ccccc2C(=O)N(Cc2cc(C(F)(F)F)cc(C(F)(F)F)c2)[C@H]1c1ccc(CO)cc1 | 0.597 | -0.991 (inactive) | 0.526 (inactive) | -0.241 (inactive) | 0.882 (inactive) | -0.563 (inactive) | 0.0099 (inactive) | -0.161 (inactive) | 0.73 | -0.212 | 0.977 (inactive) | 0.665 | -1.63 | -4.26 (inactive) | -0.0596 (inactive) | -0.0865 (inactive) |
| C=C(C(=O)CC[C@@H](OC(C)=O)c1ccc(OCCO)cc1)C(C)C | 0.0804 | -0.99 (inactive) | -0.522 (inactive) | -1.51 (inactive) | 1.48 (inactive) | 0.156 (inactive) | -0.248 (inactive) | -0.227 (inactive) | -0.271 | 0.612 | 0.564 (inactive) | 0.101 | -1.42 | -3.67 (inactive) | 0.598 (inactive) | 0.147 (inactive) |
